Results: PubChem BioAssay (Tox21)
Records with an inconclusive call do not appear. A call without a number means that no potency is given here. Activity calls are given as the source filed them. Unless noted, the call rests on the fitted dose curve.

Tested on: not listed separately
Assay: qHTS assay to identify small molecule antagonists of the farnesoid-X-receptor (FXR) signaling pathway - cell viability counter screen (AID 743221; active means well fitted cell-killing curve with a large enough effect in the repeat runs, not every such curve was filed as active; further: nearly all actives have a fitted effect of over 50% in size)
Conditions: FXR-bla HEK293T viability, CellTiter-Glo luminescence, 16 h; series mostly up to 62.6 µM
Summary of the method: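 Quantitative HTS of the Tox21 10K library run in parallel with the beta-lactamase reporter read. HEK 293T cells carrying a UAS-driven bla reporter got compound and 50 uM CDCA (final) for 16 h; ATP-based luminescence followed.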

Compound | Potency
CCCCN(CCCC)CCCC | inactive
O=C(O)c1ccccc1C(c1ccc(O)cc1)c1ccc(O)cc1 | inactive
CCCCCC1=CCCC1=O | inactive
O=C(O)c1ccc2c(c1)C(=O)OC2=O | inactive
N[C@@H](Cc1cc(I)c(Oc2cc(I)c(O)c(I)c2)c(I)c1)C(=O)O | inactive
O=C(O)c1cc(O)c(O)c(O)c1 | inactive
c1c[nH]cn1 | inactive
c1ccc2scnc2c1 | inactive
CC(=O)Nc1ccccc1 | inactive
C#CCN(C)Cc1ccccc1 | inactive
CCCCCCCCCC | inactive
O=C(O)[C@H](O)[C@@H](O)[C@H](O)[C@H](O)CO | inactive
O=C(Oc1ccccc1)c1ccccc1 | inactive
CC(c1cc2ccccc2s1)N(O)C(N)=O (configuration not stated) | inactive

Molecular target: Vitamin D3 receptor (Homo sapiens) (UniProt P11473)
Assay: qHTS assay to identify small molecule agonists of the vitamin D receptor (VDR) signaling pathway (AID 743222)
Conditions: HEK293T VDR-UAS-bla, beta-lactamase FRET ratio, 16 h; series mostly up to 63.5 µM
Summary of the method: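 Following 4 h attachment at 37C, VDR-bla cells (2,000 per well) received DMSO-dissolved compounds or controls. After 16 h incubation, LiveBLAzer B/G FRET substrate was added and fluorescence read 2 h later at room temperature.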

Vitamin D3 receptor (Homo sapiens), sequence (P11473 whole entry, looked up): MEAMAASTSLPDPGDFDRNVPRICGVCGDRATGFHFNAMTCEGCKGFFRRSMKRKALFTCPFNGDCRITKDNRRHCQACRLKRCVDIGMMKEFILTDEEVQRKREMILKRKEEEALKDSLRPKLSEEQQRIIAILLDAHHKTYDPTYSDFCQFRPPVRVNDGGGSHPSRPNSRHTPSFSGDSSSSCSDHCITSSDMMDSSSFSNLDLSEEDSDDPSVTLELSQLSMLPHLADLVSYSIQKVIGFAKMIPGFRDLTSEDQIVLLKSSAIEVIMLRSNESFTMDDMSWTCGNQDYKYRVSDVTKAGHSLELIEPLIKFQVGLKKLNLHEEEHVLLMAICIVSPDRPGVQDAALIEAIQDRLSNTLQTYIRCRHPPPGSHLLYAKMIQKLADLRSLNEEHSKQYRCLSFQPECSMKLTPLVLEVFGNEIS

Compound | outcome
C=C(C)C(=O)O[C@H]1C[C@@H]2CC[C@@]1(C)C2(C)C | inactive
O=S1(=O)CC=CC1 | inactive
Oc1cccc2ccccc12 | inactive
C=C(C)C(=O)OCCOCCOCCOC(=O)C(=C)C | inactive
O=C(O)CCCCCCCCCCC(=O)O | inactive
O=[N+]([O-])c1ccc(/C=C/c2ccc([N+](=O)[O-])cc2S(=O)(=O)O)c(S(=O)(=O)O)c1 | inactive
O=C=NCCCCCCN=C=O | inactive
COc1ccc2cc([C@H](C)C(=O)O)ccc2c1 | inactive
C[Si](O[Si](C)(C)C)O[Si](C)(C)C | inactive
C/C=C1/CC2C=CC1C2 (configuration not stated) | inactive
c1ccc2c(c1)ccc1ccccc12 | inactive
CCN(CC)CCCC(C)Nc1ccnc2cc(Cl)ccc12 (configuration not stated) | inactive
CCCCCC/C(C=O)=C\c1ccccc1 | inactive
